# Screening results deposited in PubChem BioAssay by National Center for Advancing Translational Sciences (NCATS).
# Hits are enriched below; roughly 22% of the tested compounds scored in any of these assays.
# Pf growth 96h: inhibits malaria parasite growth, 96 h; P. falciparum luciferase reporter growth, 96 h; Potency, µM (series often up to 28.7 µM), hits mostly inhibitors; 320,000 compounds, 6.9% hits
#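 Parasite growth measured via integrated firefly luciferase reporter in P. falciparum. Infected erythrocytes at 2% hematocrit, 0.05% parasitemia final were treated 96 hours at 37 C under 5% CO2, and luminescence was read.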
# LmPK inhibitor: blocks Leishmania mexicana pyruvate kinase activity. purified LmPK, Kinase-Glo ATP luminescence, 1 h. Potency, µM (doses to about 57.5 µM), most hits filed as inhibitors. 290,000 compounds, 0.37% hits. AID 1721
# Target sequence (Q27686 whole entry, looked up): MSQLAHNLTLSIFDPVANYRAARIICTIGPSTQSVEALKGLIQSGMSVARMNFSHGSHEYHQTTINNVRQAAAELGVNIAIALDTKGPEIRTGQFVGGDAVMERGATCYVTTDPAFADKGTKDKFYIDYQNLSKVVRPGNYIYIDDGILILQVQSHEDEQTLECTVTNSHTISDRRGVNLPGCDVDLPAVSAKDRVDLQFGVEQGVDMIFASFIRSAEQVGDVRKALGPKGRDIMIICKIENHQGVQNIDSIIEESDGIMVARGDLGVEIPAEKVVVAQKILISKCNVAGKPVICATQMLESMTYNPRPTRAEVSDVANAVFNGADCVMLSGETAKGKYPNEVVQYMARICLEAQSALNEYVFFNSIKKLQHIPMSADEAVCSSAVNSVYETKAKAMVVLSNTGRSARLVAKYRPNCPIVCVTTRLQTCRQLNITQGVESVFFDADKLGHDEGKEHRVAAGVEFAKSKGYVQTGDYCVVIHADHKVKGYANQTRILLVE
#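 0.1 nM LmPK, 0.5 mM PEP, 0.1 mM ADP; 50 mM imidazole pH 7.2, 7 mM MgCl2, 50 mM KCl; 1 h RT. Kinase-Glo luminescence readout, normalized to no-enzyme (full inhibition) and uninhibited wells.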
# Pf growth 48h: P. falciparum growth inhibition at 48 hours (one generation); Potency, µM (doses to about 28.7 µM), most hits filed as inhibitors; 310,000 compounds, 5.9% hits; AID 504832; P. falciparum luciferase growth in erythrocytes, 48 h
#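 Compounds are pin-transferred into medium, infected erythrocytes (2% hematocrit, 0.1% parasitemia final) are added, and plates sit one parasite generation at 37 C in 5% CO2. Detection reagent is then added and luminescence measured.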
# Shiga toxin inh: blocks Shiga toxin action in Vero cells; Vero cells, Shiga toxin protein synthesis inhibition reporter; AID 2315; inhibition, % at 38.7 µM; 290,000 compounds, 9.2% hits; in the data active = inhibition mostly above about 28%, no sharp cut-off; inactive = mostly below about 43%
# CHX counter: affects cycloheximide protein synthesis inhibition readout, counter-screen | 300,000 compounds, 12% hits | max response, % | cell reporter, cycloheximide protein synthesis inhibition counterscreen; in the data active = max response mostly above about 13%, no sharp cut-off; inactive = mostly below about 14%; note: read at 38.3 µM for the half of the compounds with a filed dose
# Numbers stand for hits; - = inactive; ? = inconclusive; . = no result given; + = active, no number; [ ] = another dose, or the depositor's remark. Unless noted, calls come from the whole dose curve; as a rule, active = well fitted inhibition curve with a large enough effect; inconclusive = small, poorly fitted or top-dose-only effect, or another doubt; inactive = no such curve, though single readings can be large or run the other way.
SMILES,Pf growth 96h,LmPK inhibitor,Pf growth 48h,Shiga toxin inh,CHX counter
Nc1c(C(=O)c2ccccc2)sc2nsc(SCCN3CCCC3)c12,?,-,?,104.0,40.3
Brc1cc2[nH]cnc2c2ccccc12,.,-,?,-,-
COc1cc(C(CCN2CCN(c3ccccc3)CC2)c2c(OC)cc(OC)c3c(C)cc(=O)oc23)cc(OC)c1OC (configuration not stated),3.7µM,-,2.6µM,-,-
O=C(CCc1ccccc1)NCCSc1ccccc1,-,-,-[5.75 µM],95,31
CCC1=C(OC(=O)N(CC)CC)N2C(=O)OC(=NCCc3c[nH]c4ccccc34)[C@]2(Cc2ccccc2)[C@H]2C1=CC[C@H]1C(=O)NC(=O)[C@H]12,11.7µM,-,?,-,-
CCC(C)NC(=O)c1ccc(CSCc2ccccc2Cl)o1 (configuration not stated),-,-,7.4µM,-,23
COc1ccc(C(CC(=O)c2ccc(O)cc2)S(=O)(=O)c2ccc(C)cc2)cc1 (configuration not stated),-,-,-,66,42
O=C(Cc1ccccc1)NCc1ccc(-n2cccc2)cc1,-[1.15 µM],-,-,-,-
O=S1(=O)CCN(Cc2ccc(F)cc2)CC1,-,-,-,-,-
Cc1ccc(C(=O)Nc2ccncc2)cc1[N+](=O)[O-],?,-,-,-,-
CCc1ccc2[nH]c(=O)c(CN(Cc3nnnn3C3CCCC3)C3CCCCC3)cc2c1,-,-,8.28µM,-,-
O=C(Nc1cccc(Cl)c1)N1CCc2ccccc2C1,?,-,-,34.6,34.1
C=CCNC(=O)c1ccncc1,?,-,-,-,-
CCOC(=O)c1c(NC(=O)COC(=O)CNC(=O)c2ccc(Cl)cc2Cl)sc(C(=O)N(C)C)c1C,-,.,-,.,.
O=C(N/N=C/c1ccc(OC(F)F)cc1)C1=COCCO1,-,?,-,77.9,50.7
COc1cc(NC(=O)CN2C(=O)c3ccccc3S2(=O)=O)cc(OC)c1,-,.,-,.,.
COc1cc(/C=N/Nc2ccc(Cl)c(C(=O)O)c2)ccc1OC(=O)c1cccs1,-,-,-,-,-
O=C(CSc1ccc(-c2ccccn2)nn1)Nc1ccc(F)c(F)c1,-,-,-,-,-
CCC1CCCCN1S(=O)(=O)c1ccc2[nH]c(=O)ccc2c1 (configuration not stated),3.29µM,-,-,-,-
CCCCNC(=O)CC1N=C2c3ccccc3N=C(SCC(=O)Nc3cccc(C)c3)N2C1=O (configuration not stated),2.6µM,-,1.9µM,-,-
Cc1ccc(NC(=O)CCNS(=O)(=O)c2ccc3c(c2)c(=O)n(C)c(=O)n3C)cc1C,?,-,-,-,-
COc1cc(/C=N/NC(=O)c2ccncc2)ccc1OCC(=O)Nc1ccccc1,-,-,-,56,30
CC(=O)Nc1ccc(-c2nc3cc(Cl)ccc3o2)cc1,-,-,-,109,52
CC1=C(C(=O)OCC2CCCO2)C(c2coc3ccccc3c2=O)C2=C(CCCC2=O)N1 (configuration not stated),-,-,?,-,-
CCn1ccc(C(=O)Nc2ccccc2SC)n1,-[5.75 µM],-,-,87.9,32.8
SMILES,Pf growth 96h,LmPK inhibitor,Pf growth 48h,Shiga toxin inh,CHX counter
O=C1C(NS(=O)(=O)c2cccs2)=C(N2CCN(c3cccc(Cl)c3)CC2)C(=O)c2ccccc21,.,-,12µM,-,-
CC(C)(C)N(Cc1ccccc1)C(=O)COC(=O)Cn1cnc2ccccc2c1=O,-,-,-,-,-
C/C(=N\NC(=S)NCc1ccccc1)c1cccs1,?,-,-,134.9,34.5
C=C(C)CSc1nc2sc3c(c2c(=O)n1-c1ccc(C)cc1)CCN(C)C3,0.928µM,-,1.31µM,-,-
CC1CN(C(=O)CSc2nnc(-c3ccncc3)n2-c2ccccc2)CC(C)O1 (configuration not stated),10µM,-,-,-,-
O=C(Nc1ccncc1)c1cc(F)cc(F)c1,2.94µM,-,?,-,-
O=C(Nc1ccccc1)c1ccc(C(=O)Nc2ccccc2)nc1,-,-,-,49.0,-
COCCN1C(=O)C(O)=C(C(=O)c2cccs2)C1c1ccccc1 (configuration not stated),-,-,-,-,-
Oc1ccc(-n2nnnc2SCc2ccccc2Br)cc1,13µM,-,?,-,-
N/C(=N\OC(=O)c1cccc(F)c1)c1ccccn1,?,?,-,-,-
O=C(COc1ccccc1)Nc1ccc2[nH]ncc2c1,-,-,-,-,-
COc1cc2c(cc1OC)C1(Nc3c-2c(C)nn3-c2ccccc2)C(=O)Nc2ccccc21 (configuration not stated),1.47µM,-,.,-,-
CN1C(=O)C(C)(C)c2cc(S(=O)(=O)N3CCC(C(=O)NCc4ccc(F)cc4)CC3)ccc21,13µM,-,?,-,-
COc1ccc(NC(=O)CN(C)C(=O)c2cn(-c3ccccc3)nc2-c2cccnc2)cc1,?,.,8.3µM,.,.
Cc1cc(Cl)c(C)c(S(=O)(=O)N2CCN(CC(=O)N3CCOCC3)CC2)c1Cl,-,.,-,.,.
COc1ccc2cc1Oc1cc3c(cc1OC)CC[N+](C)(C)C3Cc1ccc(cc1)Oc1c(OC)c(OC)cc3c1C(C2)[N+](C)(C)CC3 (configuration not stated),-,.,-,.,.
CC(C)NC[C@H](O)COc1ccc(CC(N)=O)cc1,-,.,-,.,.
O=C(c1ccsc1)N1CCCC(N2CCN(c3cccc(C(F)(F)F)c3)CC2)C1 (configuration not stated),-,-,-,-,-
COc1ccc(Cc2nc3ccc(C(=O)N(C)CCO)cc3o2)cc1,-,-,-,-,-
COc1cc(/C=C/C(=O)N2CCN(c3n[nH]c(=O)[nH]c3=O)CC2)cc(OC)c1OC,?,-,-,-,-
CC(=O)Nc1ccc(NC(=O)CSc2ccc(-c3ccc(-n4ccnc4)cc3)nn2)cc1,-,.,-,.,.
COc1ccccc1-c1sc2ccccc2c1-c1ccc2c(c1)OCO2,5.22µM,-,4.65µM,-,-
CC(C)(C)C(=O)OC/C(N)=N/OC(=O)c1ccc(Cl)c(Cl)c1,?,-,?,-,20
CCN(CC)CCNC(=O)c1ccc(NC(=O)Cc2ccccc2F)cc1,-,-,?,-,-
COc1ccc(-c2[nH]ncc2/C=C(/C#N)C(=O)NC2CCCCC2)cc1,7.4µM,-,.,-,-
SMILES,Pf growth 96h,LmPK inhibitor,Pf growth 48h,Shiga toxin inh,CHX counter
COc1ccc(C(=O)NC2(C(F)(F)F)NC(=O)N(CCCc3ccccc3)C2=O)cc1OC (configuration not stated),?,-,?,-,-
Oc1ccc(Br)cc1/C=N/NC(=S)NCCc1ccccc1,2.3µM,-,4.7µM,-,-
CC(C)C(C(=O)N1CCOCC1)N1C(=O)c2ccccc2C1=O (configuration not stated),10µM,-,-,-,-
COc1ccc(N(CC(=O)NCc2ccco2)S(=O)(=O)c2ccccc2)cc1,6.6µM,-,-,-,-
Cc1ccc(N2CC(C(=O)Nc3ccc4c(c3)OCO4)CC2=O)cc1 (configuration not stated),-,-,-,-,-
O=c1c2ccccc2ncn1CCCSc1ccccc1,?,-,-,-,9.6
CC(=O)Nc1ccc(N2CCN(Cc3ccccc3F)CC2)cc1,.,-,-,-,-
CCCCC1=CC2=C(c3ccco3)C(=O)C(C)(OC(=O)c3ccc(OC)cc3)C(=O)C2=CN1CCCN(CC)CC (configuration not stated),15µM,-[11.5 µM],?,-,-
Cc1ccc(/C(N)=N/OC(=O)c2cccc(F)c2)cc1,-,-,-,115,38
Cc1ccc(C(=O)CSc2nnc(-c3ccco3)n2Cc2ccccc2)cc1,7.4µM,-,-,-,22
COc1ccc(Cn2c(CCC(=O)Nc3ccc(C)cc3)nc3cccnc32)cc1,10µM,-,.,-,-
Cc1c(Cl)cccc1Nc1nc(N)nc(CSc2nc3ccccc3s2)n1,?,-,-,-,-
